Screening data as filed in PubChem.
CYP2C9 act – CYP2C9 (human) activation | recombinant CYP2C9, luciferin-H conversion, luminescence; hits give high values; factor 1 = untreated enzyme, 0 = blocked | P11712 | 1.4% of 96,000 active | activation factor at 5 µM;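 active = activation factor of 2 or more for CYP2C9 at a 5 µM dose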;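 also: 0 = sulfaphenazole-blocked wells and 1 = vehicle-only wells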
CYP2C19 inh – human CYP2C19 inhibition; P33261; CYP2C19 Supersomes, luciferin-H EGE luminescence, 30 min; inhibition, % at 5 µM; 21% of 96,000 active; AID 778;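 active = CYP2C19 inhibition above a set limit at 5 µM in the primary screen, cut at about 50% in these data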;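 also: plate controls were negative control wells for no effect and 2.5 mM tranylcypromine positive control for full effect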
CYP2C19 act – cytochrome P450 2C19 (human) activation | AID 1025 | P33261 | 96,000 tested, under 10 active | recombinant CYP2C19, luciferin-H EGE luminescence; hits give high values; 0 = fully inhibited enzyme, 1 = untreated enzyme | activation factor at 5 µM;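 active = activation factor of at least 2 at 5 µM in the primary screen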;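 also: 0 = wells with 2.5 mM tranylcypromine and 1 = vehicle-only wells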
PLAP activator – human PLAP activation. purified PLAP enzyme, luminescent substrate read-out; hits give high values. activation fold at 20 µM. 1.2% of 96,000 active. AID 696; in the data active = activation fold above about 2
Target sequence (P05187 whole entry, looked up): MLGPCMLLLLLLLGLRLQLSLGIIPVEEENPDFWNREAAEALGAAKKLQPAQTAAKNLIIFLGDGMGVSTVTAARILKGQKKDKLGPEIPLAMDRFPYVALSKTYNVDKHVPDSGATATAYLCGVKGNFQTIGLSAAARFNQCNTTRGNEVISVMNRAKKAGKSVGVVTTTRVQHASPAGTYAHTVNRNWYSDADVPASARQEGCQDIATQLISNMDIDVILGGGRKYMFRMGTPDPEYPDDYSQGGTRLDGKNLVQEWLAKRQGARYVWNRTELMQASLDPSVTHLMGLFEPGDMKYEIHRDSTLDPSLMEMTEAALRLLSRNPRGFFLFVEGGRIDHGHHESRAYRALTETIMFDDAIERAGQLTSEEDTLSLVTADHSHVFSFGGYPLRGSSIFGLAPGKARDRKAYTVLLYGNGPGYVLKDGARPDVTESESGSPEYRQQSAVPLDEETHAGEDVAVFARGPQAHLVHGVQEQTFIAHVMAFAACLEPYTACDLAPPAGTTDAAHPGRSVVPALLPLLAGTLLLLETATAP
CYP2C9 inhib – blocks human cytochrome P450 2C9; CYP2C9 Supersomes, luciferin-H conversion, luminescence; P11712; AID 777; inhibition, % at 5 µM; 20% of 96,000 active;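 active = blocking of liver enzyme CYP2C9 beyond about 50% at 5 µM, limit read from the data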
An asterisk follows results filed as active. Only some compounds are listed: those with a hit (about 31% of all), similar ones and a draw of the others.

SMILES	CYP2C9 act	CYP2C19 inh	CYP2C19 act	PLAP activator	CYP2C9 inhib
COc1ccc(Cc2nnc(NC(=O)c3c(-c4ccccc4)noc3C)s2)cc1OC	0.5	8.7	0.9	1.3	53.7*
CCOC(=O)c1ccc(NC(=O)CNC(=O)C2CCCCC2)cc1	0.5	26.9	0.7	0.8	53.8*
COC(=O)c1c(NC(=O)c2nc3ccccc3s2)sc2c1CCN(C(C)=O)C2	0.6	14.2	0.9	2.1*	38.6
COc1cccc(C(=O)Nc2ccc(S(=O)(=O)NCc3ccco3)cc2)c1	0.9	-7.3	1.1	1	5.9
Cc1nc(SCC(=O)c2cc3ccccc3oc2=O)c(C#N)c(C)c1C(=O)Nc1ccccc1	0.5	30.4	0.7	0.8	50.7*
Clc1ccc(CNC2CCCC2)cc1	0.8	78.4*	0.2	0.9	18.9
COc1ccccc1N1CCN(C(=O)c2ccc(S(=O)(=O)N3CCCC3)cc2)CC1	0.7	15.4	0.8	1.2	33.5
COc1cc(OC)cc(-c2cc3nc4c(c(N5CCN(c6ncccn6)CC5)n3n2)CCCC4)c1	0.1	95.1*	0	1.6	93.7*
O=C(CCNc1cccc(C(F)(F)F)c1)c1ccco1	1.7	32.2	0.7	0.8	-66.9
O=C(Nc1cccc(F)c1)c1ccccc1	1	16.9	0.8	1	-2.2
Cc1cc(NC(=O)c2ccc(Cl)cc2)c(C(C)C)cc1O	1.8	51.0*	0.5	0.9	-77.6
CCc1ccc(NC(=O)CSc2nnc(SCC(=O)Nc3ccc(CC)cc3)n2N)cc1	0.4	-6.8	1.1	0.8	61.9*
Cc1cccc2cc(CN(Cc3cccs3)C3(c4nnnn4C4CCCC4)CCCC3)c(=O)[nH]c12	0.6	11.5	0.9	1.4	41.8
COCCNC(C(=O)Nc1cc(Cl)cc(Cl)c1)c1ccccc1 (stereo unspecified)	0.3	53.6*	0.5	1.4	69.6*
CCN1CCN(CC(=O)c2c[nH]c3ccc(C)cc23)CC1	0.5	-19.1	1.2	1	50.9*
O=C(NC1CCCc2ccccc21)C1CCN(S(=O)(=O)c2cccc3nonc23)CC1 (stereo unspecified)	1.6	7.1	0.9	0.8	-55.3
CC(C)C(C(=O)Nc1ccc2c(c1)OCCO2)N1C(=O)c2ccccc2C1=O (stereo unspecified)	0.5	22.5	0.8	1.2	49.3
CCOC(=O)Cn1cnc2c(C#N)c3n(c2c1=O)CCCCC3	1	2.0	1	0.9	3.7
Cc1ccc(SC(C)C(=O)Nc2ccc(S(=O)(=O)N3CCOCC3)cc2)cc1 (stereo unspecified)	0.4	36.7	0.6	1.2	60.5*
CCc1nnc(NC(=O)CSc2nnc(CNc3cccc(C)c3)n2-c2ccccc2)s1	0.2	51.1*	0.5	1.5	76.7*
CCC1(CC)Nc2ccccc2C(=O)N1c1ccc(NC(C)=O)cc1	1	74.1*	0.3	1	-2.3
CC(C)c1cc(NC(=O)C(C)(C)C)cc(C(C)C)c1O	1.3	-7.8	1.1	1.1	-25.1
Cc1cccc(-c2cc(C(=O)Nc3ccc4c(c3)OCCO4)c3ccccc3n2)c1	0.4	23.3	0.8	1.2	60.2*
O=C(CSc1nnc(Cc2ccccc2)o1)N1CCOCC1	1	0.5	1	1	-4.6
O=C(CSc1nnnn1Cc1ccccc1)NCCc1ccccc1	0.7	20.2	0.8	0.9	32.6
Cc1ccc(-c2csc(N(Cc3ccccc3)C(=O)COc3ccccc3)n2)cc1	0.7	7.1	0.9	1	31.2
O=C(CSc1nnnn1C1CCCC1)N1CCN(C(=O)c2ccco2)CC1	0.9	1.4	1	1	8.6
CCn1c(C2CC(=O)N(c3ccc(C)c(C)c3)C2)nc2ccccc21 (stereo unspecified)	0.7	52.7*	0.5	1.2	31.4
O=c1[nH]c(Nc2ccccc2)cc2ccccc12	0.9	43.7	0.6	1	12.6
CCCC/C(O)=C1\C(=O)CC(C)(C)CC1=Nc1ccccc1OC	0.1	93.2*	0.1	1.6	90.3*
